From ChEMBL document CHEMBL3988442, “University of Dundee, Small-Polar-MMV Screening Library” (2021)
Out of some 69,000 compounds screened, about 950 (1.4%) showed an effect of 50% or more. The list comes from a sample in which strong results are over-represented; it also holds similar structures and randomly drawn compounds.

test system: Mycobacterium tuberculosis; test: Cornell M. t heat shock assay; format: functional, organism-based; design: dose or concentration left out as unconfirmed; also: in the data most compounds retested in dose-response had high values

Row | Structure (SMILES) | Percent Effect [%]
1 | CCCN(CCn1c(=O)oc2ccccc21)CC1CC1 | 105
2 | COc1ccccc1CN1CC(OC)CN(C(=O)CC(C)C)CC1=O (stereo not drawn) | -13.24
3 | O=C(O)C(F)(F)F.c1cnc(N2CCO[C@H]3[C@H](OCC4CCOCC4)CC[C@@H]32)nc1 | 52.27
4 | CCc1cnc(N)nc1NCc1ccc(OC)cc1OC | -28.22
5 | CC(Cn1cccn1)NC(=O)Nc1ccc(F)cc1 (stereo not drawn) | 97.32
6 | c1sc(C2CCCC2)nc1CN1CCn2c(nnc2C2CC2)C1 | 55.31
7 | COCC(=O)N1CCOCC2(CCN(Cc3cccs3)C2)C1.O=C(O)C(F)(F)F (stereo not drawn) | -21.04
8 | O=C(c1ccc(-c2cccc3c2CCNC3)o1)N1CCCCC1 | 37.05
9 | Cc1cnn(CC2CN(Cc3nc(-c4ccsc4)no3)CCO2)c1 (stereo not drawn) | 77.9
10 | COCC1CN(c2ccc(C)nn2)Cc2cnn(C)c21.O=C(O)C(F)(F)F.O=C(O)C(F)(F)F (stereo not drawn) | 33.23
11 | O=C1c2cnc(N3CCCC3)nc2CN1CCc1ccc(Cl)cc1 | 5.842
12 | CN1CCC(CNC(=O)c2cccc(NC(N)=O)c2)c2ccccc21 (stereo not drawn) | 13.83
13 | Cc1cnc(C(=O)N2C[C@H]3CC[C@@H]2CN(c2cnccn2)C3)cn1 | -7.052
14 | CNC(=O)c1ccc2c(c1)C1(CCN(CCOC)CC1)C(=O)N2.O=C(O)C(F)(F)F | -17.93
15 | NC(=O)N1CC[C@H]2CO[C@H](CNC(=O)c3ccnnc3)[C@H]2C1 | -0.7451
16 | c1ccc(Oc2ncccc2CNCc2ccccn2)cc1 | 69.15
17 | COc1ccc(F)c(CN2CCC(c3cc(O)nc(C)n3)C2)c1.O=C(O)CC(O)(CC(=O)O)C(=O)O (stereo not drawn) | -13.93
18 | CC(CN1CCOCC1)OC(=O)c1ccccc1I.Cl (stereo not drawn) | -19.16
19 | Cc1ncsc1C(=O)NCCn1nc(C2CCNC2)c2cccnc21.Cl (stereo not drawn) | -3.491
20 | Cc1csc(CCNCc2cnc3c(c2)c(C)nn3C)n1.Cl | 6.139
21 | CO[C@H]1C[C@@H]2CN(C(=O)c3n[nH]c4c3CCCC4)C[C@@H]2C1 | -12.29
22 | Fc1ccc(CN2C[C@@H]3OCCN(CC4CCCO4)[C@@H]3C2)cc1.O=C(O)C(F)(F)F.O=C(O)C(F)(F)F (stereo partly drawn) | -48.55
23 | Fc1ccccc1CC1CCN(Cc2cscn2)CC1 | -8.017
24 | O=C(O)C(F)(F)F.O=C(O)C(F)(F)F.c1ccc(CO[C@@H]2CC[C@H]3[C@H]2OCCN3Cc2ccsc2)nc1 | -28.68

Row | Structure (SMILES) | Percent Effect [%]
25 | Cc1nnc([C@@]23CCO[C@@H]2CCN(S(=O)(=O)c2ccccc2)C3)o1 | 53.88
26 | CS(=O)(=O)N[C@H]1CCO[C@]2(CCN(C(=O)c3ccccn3)C2)C1.O=C(O)C(F)(F)F | 72.36
27 | CC(C)(C)OC(=O)N1CC(=O)N(Cc2ccco2)CC(O)C1 (stereo not drawn) | 11.64
28 | O=C(O)C(F)(F)F.O=C(O)C(F)(F)F.O=C(O)C(F)(F)F.c1ccc(CN2CC[C@@H]3O[C@@H](COCCN4CCCC4)CC[C@@H]32)nc1 | -2.857
29 | CNC(=O)[C@H]1C[C@@H]2CN(Cc3ccc(C)cc3)C[C@H]1O2.O=C(O)C(F)(F)F | 33.5
30 | Cc1ncc2c(n1)CN(CCCc1ccccc1)CC2 | 3.621
31 | Cc1ccsc1C(=O)Nc1ccc(N2CCC(O)CC2)c(C#N)c1 | 75.65
32 | CSc1ncccc1C(=O)N1CCC2(CC1)OCCCC2O (stereo not drawn) | 9.306
33 | CC(C)N1CCN(c2ccc3ccc(C(=O)NC4CCCC4)cn23)CC1.O=C(O)C(F)(F)F | 67.57
34 | COc1cc(C(=O)Nc2nc(C)no2)ccc1OC1CCCC1 | -1.479
35 | O=C(CCc1ccccc1)C1CCCN(Cc2cncn2C2CC2)C1 (stereo not drawn) | 5.776
36 | COCCN1C(=O)[C@H]2CC[C@@H]1CN(C(=O)CCc1n[nH]c(C)c1C)C2 | 8.165
37 | Cc1cc(C(F)(F)F)n2nc(C3CCCN3C3CCSCC3)cc2n1.O=C(O)CC(O)(CC(=O)O)C(=O)O (stereo not drawn) | -13.15
38 | CCSc1ccccc1C(=O)N(CCOC)Cc1ccoc1 | -23.21
39 | COCCN1C[C@H]2CC[C@@H]1CN(CC(=O)Nc1ccn(C)n1)C2 | -13.49
40 | O=C(Nc1cccc(N2CCCC2)c1)C1CCCN1c1nccs1 (stereo not drawn) | 5.051
41 | O=C(CC1CCCO1)NCCCC(=O)Nc1ccc(Cl)cc1 (stereo not drawn) | 63.53
42 | COC[C@H]1CC[C@@H]2[C@@H](CCN2Cc2ccco2)O1.O=C(O)C(F)(F)F | -6.92
43 | Cc1cc(NC(=O)NCCc2ccsc2)n(C)n1 | 63.69
44 | COc1ccc(CNC(=O)N2CCN(CC(O)C3CC3)CC2)cc1.Cl (stereo not drawn) | 14.41
45 | Cc1cc(C(=O)N2CCN(c3nc4c(C(C)C)cccc4s3)CC2)no1 | 88.51
46 | O=C(C1=CCCC1)N1C[C@@H]2COC[C@]2(COc2cccnc2)C1 | 1.513
47 | Cc1nc(-c2cncnc2C2CCCNC2)no1.Cl.Cl (stereo not drawn) | -15.54
48 | CC(C)N(C)Cc1cnc2n1CCN(C(=O)NC1CCCC1)C2.O=C(O)C(F)(F)F | 7.687

Row | Structure (SMILES) | Percent Effect [%]
49 | CSCC(=O)Nc1nccn1Cc1ccc(Br)cc1 | 103.2
50 | COCCN(C)c1ccc(NCc2cscn2)nc1 | 13.97
51 | Cc1ccc(CN2CC[C@@H]3O[C@@H](C(=O)N4CCN(C)CC4)C[C@@H]32)cc1.O=C(O)C(F)(F)F.O=C(O)C(F)(F)F | 25.47
52 | Cl.NC(CC1CCCCC1)c1ccccc1 (stereo not drawn) | 1.9
53 | CCc1noc(CNCC2CCCN2c2cccnn2)n1 (stereo not drawn) | 11.99
54 | Cl.Cl.O=C(NCc1cncc2c1CCN(CC1CCOC1)C2)c1ccco1 (stereo not drawn) | 5.54
55 | O=C(O)C(F)(F)F.O=C([C@@H]1C[C@@H]2CCN(Cc3ccc4c(c3)OCO4)C[C@@H]2O1)N1CCCC1 | -15.24
56 | CCCNCc1ncc(C)c(OC)c1C | -10.29
57 | CS(=O)(=O)NCCn1ccc(-c2cccs2)n1 | 0.1994
58 | Cc1ccc(-c2cn[nH]c2C2CCCN(c3nccc(N)n3)C2)cc1 (stereo not drawn) | 65.07
59 | Cc1noc(NCc2cc(F)ccc2F)n1 | -3.185
60 | Cn1nccc1-c1nnn2c1COCC(CNCC1CC1)C2.O=C(O)C(F)(F)F.O=C(O)C(F)(F)F (stereo not drawn) | 30.33
61 | Cc1cc(N(C)C)nc(C2CCCN2)n1.Cl.Cl (stereo not drawn) | -13.2
62 | O=C(NC1CCC1)[C@H]1C[C@@H]2CN(C(=O)Nc3ccc(F)cc3)C[C@H]1O2 | -5.328
63 | CNC(=O)COc1ccc(CNc2cncc(-n3cccn3)n2)cc1 | -4.201
64 | CNC(=O)c1cc(C2CCCN2)n[nH]1.Cl (stereo not drawn) | 10.86
65 | CC(C)N(C)CC(=O)Nc1ccc(-n2ccc(C(N)=O)n2)cc1 | 4.536
66 | Cc1nc2ccccc2nc1CN(C)CC1CCCN1c1cccnn1 (stereo not drawn) | 18.99
67 | Cc1cc(NC(=O)c2ccc(C)c(F)c2)[nH]n1 | 1.383
68 | O=C1C[C@H]2CC[C@@H](CN1)N2C(=O)CCc1ccccc1 | 16.33
69 | c1coc(-c2nc3c(c(NCc4n[nH]c5c4CCC5)n2)CCNCC3)c1 | -50.31
70 | CNC(=O)COC1COC2(CCN(Cc3ccncc3F)CC2)C1.O=C(O)C(F)(F)F (stereo not drawn) | 44.76
71 | COCCN1CC[C@@H]2OC[C@H](C(=O)NCc3cccs3)C[C@@H]2C1.O=C(O)C(F)(F)F | -7.487
72 | O=C(O)C(F)(F)F.O=C1C[C@H]2[C@H](CCN2Cc2ccccn2)N1CC1CC1 | -8.238

Row | Structure (SMILES) | Percent Effect [%]
73 | CC(=O)N1CCC(c2nccnc2Nc2ncc(C)s2)CC1 | 55.53
74 | O=C(N[C@H]1CN(Cc2ccsc2)[C@@H]2CCCO[C@H]12)C1CC1.O=C(O)C(F)(F)F | 2.811
75 | CC(C)=CCN1C[C@H]2CC[C@@H]1CN(Cc1cc(=O)[nH]c(=O)[nH]1)C2 | 13.63
76 | CCOc1cc(CN[C@@H]2COC[C@H]2Cc2cc(C)no2)ccc1O.O=C(O)CC(O)(CC(=O)O)C(=O)O | -17.97
77 | c1cc(-c2nc3c(c(NCCc4c[nH]cn4)n2)CCNCC3)ccn1 | -32.96
78 | COc1ccsc1C(=O)NCCNc1ccccc1 | -5.187
79 | O=c1oc2ccccc2n1CCN(CC1CCOC1)C1CC1 (stereo not drawn) | -26.82
80 | CC(C)CN1C[C@H]2CCN(Cc3cccnc3)CC[C@H]2S1(=O)=O.O=C(O)C(F)(F)F.O=C(O)C(F)(F)F | -7.462
81 | Cn1cnc2ccc(NC(=O)CCCn3cccn3)cc2c1=O | 5.614
82 | COCc1ccc(CN2CCC(O)(Cn3ccc4ncccc43)CC2)o1.Cl | -9.994
83 | Cc1cccc(-c2ccc(C(=O)N3CCSCC3)c(=O)[nH]2)c1 | 96.07
84 | CC(=O)NC1CCN(c2cc(C3CCNCC3)nc(C)n2)C1 (stereo not drawn) | -7.027
85 | COc1cccc(CNCc2ccc(F)cc2Cl)c1O | 10.28
86 | Cc1cnn(CC2CCCN2CC(=O)Nc2cc(C)on2)c1 (stereo not drawn) | -31.38
87 | COCCn1cc2c(n1)C(CNCc1cccc(OC)c1)OCC2.O=C(O)C(F)(F)F (stereo not drawn) | -15.92
88 | O=C(CCc1nnc(-c2ccccc2)o1)N1CCCC1c1ccc[nH]1 (stereo not drawn) | -1.66
89 | O=c1[nH]c(CCN2CCCC2Cn2cccn2)nc2ccccc12 (stereo not drawn) | 50.72
90 | Cc1ccc(C)c(-n2ncc(C(=O)N(C)CCc3ccccn3)c2N)c1 | 29.21
91 | Cc1c[nH]c(C2CCCN(Cc3ccccc3C(=O)O)C2)n1.O=CO (stereo not drawn) | -20.14
92 | CCc1nc(CNC(C)Cn2cccn2)cs1 (stereo not drawn) | 11.1
93 | COc1ccc(Cl)cc1CS(=O)(=O)Cc1nc(C)no1 | 62.62
